From PubChem
Only some compounds are listed: those with a hit (about 2.4% of all), similar ones and a draw of the others.
FUS yeast rescue = rescues growth of FUS-expressing yeast | Potency, µM (doses to about 76.6 µM), hits mostly activators | 390,000 tested, 0.24% active | S. cerevisiae FUS-expressing, growth rescue, OD600, 24 h;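 also: plate controls were DMSO vehicle for no effect and reference control for full effect; nearly all actives have a fitted effect of over 55% in size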
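Toxicity suppression screen in FUS-yeast. Cells induced with 2% galactose, starting OD 0.005, treated 24hr at 30C with compounds at multiple final concentrations; growth by OD600.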
TDP43 rescue = rescues yeast growth from TDP-43 toxicity | TDP-43 expressing yeast growth rescue, BacTiter-Glo, 24 h | Potency, µM (doses to about 46.1 µM), for the others: at the highest dose growth rescue (activation), actives largely listed as activators | 410,000 tested, 1.8% active | AID 652104; also: % of control where 0% means no effect; nearly all actives have a fitted effect of over 50% in size
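Galactose-induced TDP-43 yeast, OD600=0.02, compound pinned; 24 hr, 30 deg C; BacTiter-Glo luminescence for growth. Inhibitors of TDP-43 toxicity read as activators.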
aSyn rescue = rescues yeast growth from alpha-synuclein toxicity; Potency, µM (doses to about 46.1 µM), inactives show at the highest dose growth rescue (activation), actives largely listed as activators; 370,000 tested, 0.14% active; AID 652106; Yeast expressing alpha-synuclein, growth rescue, BacTiter-Glo, 24 h; also: % of control where 0% means no effect; nearly all actives have a fitted effect of over 65% in size
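Rescue of yeast growth: cells expressing toxic alpha-synuclein, induced in galactose at OD600 0.02, incubated with compound 24 h at 30 C. ATP luminescence quantified growth; inhibitors of toxicity appear as activators.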
Mito fusion act = blocks mitochondrial division or promotes mitochondrial fusion; Potency, µM (titrated, usually from 46.1 µM), inactives show at the top dose growth rescue (activation), hits mostly activators; 320,000 tested, 0.23% active; AID 485298; S. cerevisiae fusion-defective mutant growth rescue, CellTiterGlo 48 h; also: % of control where 0% means no effect; nearly all actives have a fitted effect of over 45% in size
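Luminescent cell viability in 1536-well qHTS format served as the measure of rescued growth in ts fusion-mutant S. cerevisiae cultured on non-fermentable YPEG for 48 hours at 37C.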
AT treatment = potential ataxia-telangiectasia treatment | Potency, µM (highest dose often 57.5 µM), inactives show at the highest dose activation, most hits filed as activators | F2112 A-T fibroblasts, KAP-1 phosphorylation AlphaLISA; neocarzinostatin DNA damage 30 min before lysis | 320,000 tested, 0.19% active; also: % of control where 0% means no effect; nearly all actives have a fitted effect of over 45% in size
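hTERT-immortalized A-T patient fibroblasts (F2112), 500 cells/well in OPTI-MEM, 1% FBS, got compounds for 60 min, then NCS for 30 min at 37C. Lysates were then assayed for phospho-KAP-1 by AlphaLISA (anti-pKAP1 donor, anti-KAP1 acceptor beads), 6 hr at 25C.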
Abeta rescue = A-beta toxicity reversal in yeast | AID 1347071 | 410,000 tested, 0.063% active | yeast expressing A-beta42, growth rescue, OD600, 48 h; response scale: 0% DMSO, 100% iron-clioquinol control | Potency, µM (doses to about 46.1 µM), most hits filed as activators; also: nearly all actives have a fitted effect of over 55% in size
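Yeast A-beta toxicity model in growth medium with pinned compounds, 48 h at 30 C; growth read as absorbance at 600 nm. Normalized to FeCl3/clioquinol equimolar mix (positive) and DMSO (negative).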
Starred values were filed as active, the others as inactive; i = inactive; ? = inconclusive; · = no result shown; ! = repeats disagree; [ ] = another dose, or the depositor's remark. Calls follow the shape of the dose curve; as a rule, active = well fitted curve in the direction sought with a large enough effect; inconclusive = small, poorly fitted or top-dose-only effect, or another doubt; inactive = no such curve, though single readings can be large; an effect the other way counts as inactive or inconclusive. Potency is read from the fitted curve at half-maximal effect.

SMILES	FUS yeast rescue	TDP43 rescue	aSyn rescue	Mito fusion act	AT treatment	Abeta rescue
COc1cc2nc(SCc3ccc(Cl)cc3Cl)n(Cc3cccs3)c(=N)c2cc1OC	i	25µM*	0%	12%	-2%	i
COC(=O)C1=C(C(=O)OC)SC(=C2C(=S)C(C)(C)N(C(=O)C(C)C)c3ccccc32)S1	i	3.2µM*	?	2%	-11%	i
CCOc1ccc(-c2cc(C(=O)OC)c3n(c2=O)CCC3)cc1	i	·	·	·	·	·
Nc1nc(Cl)nc2c1ncn2[C@@H]1O[C@H](COP(=O)(O)OP(=O)(O)OP(=O)(O)O)[C@@H](O)[C@H]1O	·	·	21µM*	-49%	·	·
Nc1ccc(Sc2ccc([N+](=O)[O-])cc2)cc1	i	?	20µM*	-6%	9%	i
Cc1cc(-c2nc(-c3ccncc3)no2)ccc1[N+](=O)[O-]	i	11µM*	-3%	-21%	-2%	i
CCc1nc(Nc2ccccc2OC)c2oc3ccccc3c2n1	i	13µM*	-2%	-2%	13%	i
Nc1nc(F)nc2c1ncn2[C@@H]1O[C@H](COP(=O)(O)O)[C@@H](O)[C@@H]1O	i	·	·	·	·	·
Cc1ccccc1C(=O)Nc1nnc(CC(=O)N/N=C/c2cn(Cc3ccccc3)c3ccccc23)s1	i	-10%	1%	-2%	1%	i
O=C(Nc1ccccc1)n1ccc2ccc(-c3ccc4cc[nH]c4c3)cc21	i	·	·	·	·	·
Cn1cccc1C(=O)OCC(=O)Nc1cc(C(C)(C)C)nn1-c1ccccc1	i	35µM*	7%	4%	7%	i
Nc1nc(-c2cc(Cl)cc(Cl)c2OC(F)F)cs1	i	16µM*	2%	4%	1%	i
COC(=O)N1C(=O)[C@@](c2ccccc2)(C2CCCC2)N1C(=O)OC	i	?	0%	1%	25µM*	i
COC(=O)C1=CN(C2CC2)C=C(C(=O)OC)C1c1ccc(C(=O)OC)cc1	i	-18%	-19%	3%	32µM*	i
Cc1ccc(-c2csc3ncnc(SCC(=O)NCc4ccc5c(c4)OCO5)c23)cc1	i	-1%	2%	-5%	-2%	i
Cc1cn2c(=O)cc(COC(=O)c3ccc(NC(=O)C(C)Oc4ccccc4)cc3)nc2s1 (stereo not drawn)	i	7%	·	·	·	i
Cc1ccc(C)c(N2CCN(C(=O)c3ccc4nc(N5CCOCC5)sc4c3)CC2)c1	?	13µM*	4%	13%	-3%	i
Cc1cc(C)c2nc(NC(=O)c3ccc(S(=O)(=O)N4CCCC4)cc3)sc2c1	i	2%	1%	·	·	i
COC(=O)[C@]12C[C@H](CC(=O)N3CCN(C(=O)C4CC4)CC3)C(=O)N(Cc3cccc4ccccc34)C1=C[C@H](C1CCCC1)O[C@@H]2C	20µM*	·	·	·	·	·
C[C@@]12CCC=C[C@H]1[C@H](c1ccc(/C=C/c3ccccc3)cc1F)N(Cc1ccccc1)C2=O	?	3%	-1%	-36%	40µM*	i
O=C(CC1SC(=O)N(c2ccccc2)C1=O)Nc1ccccc1 (stereo not drawn)	?	-6%	-4%	-9%	-11%	i
O=Cc1cccc(OCc2cccc3ccccc23)c1	i	14µM*	-1%	-8%	6%	i
CCCn1c(NC(=O)c2ccc(Br)cc2)nc2ccccc21	i	-6%	2%	0%	·	i
COCCNc1nc(C)cc(-c2cc(-c3ccc(Cl)cc3)on2)n1	i	?	3%	-8%	3%	i
Cn1c2ccccc2c(=O)c2c(=O)n(CCCc3ccccc3)cnc21	i	·	·	·	·	·
SMILES	FUS yeast rescue	TDP43 rescue	aSyn rescue	Mito fusion act	AT treatment	Abeta rescue
O=C(c1ccccc1)N1CCN(c2ncnc3sc4c(c23)CCC4)CC1	i	22µM*	11%	9%	-17%	i
CCCOc1ccc(F)cc1-c1cc(C(=O)NCc2ccco2)[nH]n1	i	14µM*	?	·	·	i
O=C(Nc1cccn(Cc2c(Cl)cccc2Cl)c1=O)C1CC1	i	?	-15%	0%	1%	i
COC(=O)N1C(=O)[C@@](CC(C)C)(c2ccccc2)N1C(=O)OC	·	·	·	2%	35µM*	·
O=C(N/N=C/c1c[nH]c2ccccc12)c1sc2ccccc2c1Cl	i	11%	-2%	6%	5%	i
O=Nc1c(-c2c(O)[nH]c3cc(Br)ccc23)[nH]c2ccccc12	i	-7%	-21%	1.8µM*!	-4%	i
Cc1ccc(-c2c(NC(=O)c3ccc(F)cc3)nc3ncccn23)cc1	i	·	·	·	·	·
C=CCCC(=O)N[C@H]1CC[C@@]23CCCN2C(=O)CCC[C@H]3[C@H]1CCC	i	·	·	·	·	·
Cc1cc(N2CCN(C(=O)c3ccoc3)CC2)n2nc(-c3ccccc3)cc2n1	i	-7%	0%	·	·	i
Cn1nccc1-c1ccc(C(=O)NCc2ccc(Cl)cc2)c2occc12	?	22µM*	6%	·	·	i
CCCc1n[nH]c(=S)n1Cc1ccco1	i	2%	-3%	-15%	39%	i
O=C(Nc1ccc(Cl)cn1)C1C(c2ccccc2)C1(Cl)Cl (stereo not drawn)	i	13µM*	-11%	?	4%[11.5 µM]	i
COc1ccc(S(=O)(=O)NCCc2sc(-c3cccnc3)nc2C)cc1OC	i	17%	0%	·	·	i
COc1cnn(C(C)(C)C)c(=O)c1Cl	i	-16%	0%	1%	-1%	i
CCCCc1c(-c2cccc(Br)c2)ncn1CCc1ccccc1OC	i	25µM*	3%	·	·	i
COc1ccc(-c2nc(CNS(=O)(=O)c3cccc(F)c3)cs2)cc1	i	13µM*	·	·	·	i
COc1ccc(NC(=O)c2cc(S(=O)(=O)NCC3COc4ccccc4O3)ccc2F)cc1 (stereo not drawn)	?	35µM*	6%	11%	0%	i
CC1CCCN(c2nc(-c3ccccc3O)nc3ccccc23)C1 (stereo not drawn)	i	20µM*	0%	·	·	i
Cc1cc(SCC(=O)NC(=O)c2cccn2C)nc2ccccc12	i	20µM*	1%	-3%	-7%	?
COc1cccc(Cn2c(=O)n(CC3CCC(C(=O)N4CCOCC4)CC3)c(=O)c3sccc32)c1 (stereo not drawn)	?	-6%	·	·	·	i
Cc1nc(Nc2nc3c(c(=O)[nH]2)CCC3)nc2ccccc12	i	14µM*	11µM*	·	·	i
O=C(O)c1cc(S(=O)(=O)N2CCN(C(=O)c3ccco3)CC2)c(Cl)cc1Cl	i	-16%	-5%	6%	-4%	i
